Calls of active or inactive are those of the source. Rule for the calls: active = hit-call score of the fitted dose curve at least 0.9, where 1 is the maximum; inactive = score below 0.9.
Experiments:
[1] = ATG_CRE_CIS: Attagene CIS-FACTORIAL HepG2 Assay for human cAMP Responsive Element (CRE) binding protein 3 (AID 2282926); conditions: HepG2 CRE cis-reporter, Attagene multiplexed mRNA; actives raise or lower the signal
In short: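 Assay format: transient reporter transfection of HepG2, 24 h treatment, total RNA isolation with DNase I step. Reporter abundance read by fluorescence after PCR and capillary separation; DMSO-normalised gain or loss fitting.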

[2] = biological target: CCAAT/enhancer-binding protein beta (Homo sapiens) (UniProt P17676); test: ATG_C_EBP_CIS: Attagene CIS-FACTORIAL HepG2 Assay for human CCAAT/Enhancer Binding Protein (C/EBP) beta (AID 2282927); conditions: HepG2 Attagene cis-factorial transcription factor reporter; actives raise or lower the signal
Chain of CCAAT/enhancer-binding protein beta (Homo sapiens) (P17676 whole entry, looked up): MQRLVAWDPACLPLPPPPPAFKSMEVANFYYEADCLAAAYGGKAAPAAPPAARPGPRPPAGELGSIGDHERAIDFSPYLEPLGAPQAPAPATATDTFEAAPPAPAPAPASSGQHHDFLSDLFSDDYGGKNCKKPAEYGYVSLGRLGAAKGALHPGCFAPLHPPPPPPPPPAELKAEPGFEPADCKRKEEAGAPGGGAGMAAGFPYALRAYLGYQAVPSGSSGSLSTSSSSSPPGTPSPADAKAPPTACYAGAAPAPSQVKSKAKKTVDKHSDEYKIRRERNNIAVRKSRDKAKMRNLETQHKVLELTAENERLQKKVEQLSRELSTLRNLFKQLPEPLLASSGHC
In short: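 Transiently transfected HepG2 (MRTU library, endogenous TF-driven promoters); 24 h dosing; total RNA → oligo(dT) RT → PCR → 6-FAM primer extension → HpaI digest → CE; fit bidirectionally vs DMSO.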

[3] = ATG_CMV_CIS: Attagene CIS-FACTORIAL HepG2 Assay for human CMV (Internal Marker) (AID 2282928); conditions: HepG2 CMV promoter reporter, transcription factor profiling; actives raise or lower the signal;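 note: endpoint acts as a background internal control marker rather than a target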
In short: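 Reporter transcripts from transfected HepG2 cells are isolated after 24 h of chemical dosing, reverse-transcribed and amplified. Fragments labeled with 6-FAM are cut with HpaI and quantified by capillary electrophoresis; DMSO defines baseline.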

[4] = ATG_DR4_LXR_CIS: Attagene CIS-FACTORIAL HepG2 Assay for human Liver X Receptor (LXR), DR4 submotif (AID 2282929); conditions: HepG2 Attagene DR4 cis-reporter, mRNA transcription; actives raise or lower the signal
In short: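 Transiently transfected HepG2 liver cells; cis-regulated reporters; 24 h dosing. RT-PCR plus CE read-out of reporter mRNA. DMSO baseline, bidirectional curve fitting.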

[5] = biological target: Aryl hydrocarbon receptor (Homo sapiens) (UniProt P35869); test: ATG_Ahr_CIS: Attagene CIS-FACTORIAL HepG2 Assay for human Aryl Hydrocarbon Receptor (Ahr) (AID 2282930); conditions: HepG2 AhR cis-factorial reporter transcription; actives raise or lower the signal
Chain of Aryl hydrocarbon receptor (Homo sapiens) (P35869 whole entry, looked up): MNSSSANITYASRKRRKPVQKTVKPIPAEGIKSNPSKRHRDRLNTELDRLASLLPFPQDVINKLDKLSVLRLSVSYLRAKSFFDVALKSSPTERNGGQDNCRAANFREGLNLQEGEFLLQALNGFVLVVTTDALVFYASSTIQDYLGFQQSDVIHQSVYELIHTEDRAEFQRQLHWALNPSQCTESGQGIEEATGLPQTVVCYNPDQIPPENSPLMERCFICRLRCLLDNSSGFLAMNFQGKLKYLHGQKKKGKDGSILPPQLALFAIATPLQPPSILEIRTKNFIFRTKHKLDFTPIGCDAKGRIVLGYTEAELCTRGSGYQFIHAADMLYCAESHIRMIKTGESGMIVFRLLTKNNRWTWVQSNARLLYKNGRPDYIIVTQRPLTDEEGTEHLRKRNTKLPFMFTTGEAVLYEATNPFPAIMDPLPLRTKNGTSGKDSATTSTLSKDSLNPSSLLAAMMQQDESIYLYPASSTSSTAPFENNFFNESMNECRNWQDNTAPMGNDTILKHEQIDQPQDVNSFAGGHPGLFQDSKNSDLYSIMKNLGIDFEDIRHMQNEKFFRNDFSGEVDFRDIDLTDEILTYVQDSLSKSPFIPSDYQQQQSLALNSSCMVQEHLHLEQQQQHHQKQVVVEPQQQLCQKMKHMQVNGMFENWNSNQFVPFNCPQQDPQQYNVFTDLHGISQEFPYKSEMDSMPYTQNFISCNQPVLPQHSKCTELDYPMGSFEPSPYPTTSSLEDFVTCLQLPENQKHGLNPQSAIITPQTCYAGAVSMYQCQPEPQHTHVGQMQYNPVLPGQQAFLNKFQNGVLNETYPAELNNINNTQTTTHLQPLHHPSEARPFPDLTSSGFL
In short: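 Read-out: reporter mRNA quantified by RT-PCR with fluorescent primer extension and capillary electrophoresis. Human HepG2 liver cells carried transfected cis-promoter reporter units and were exposed to chemical for 24 h; gain or loss fitted relative to DMSO.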

[6] = ATG_AP_1_CIS: Attagene CIS-FACTORIAL HepG2 Assay for human Activator Protein 1 (AP-1) (AID 2282931); conditions: HepG2 Attagene cis-factorial AP-1 reporter mRNA; actives raise or lower the signal
In short: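 We transfected HepG2 cells transiently with a set of cis-regulated reporter transcription units, dosed them for 24 h, and quantified reporter mRNA via RT-PCR and capillary electrophoresis, scoring gain or loss of signal relative to DMSO.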

[7] = ATG_AP_2_CIS: Attagene CIS-FACTORIAL HepG2 Assay for human Activator Protein 2 (AP-2) (AID 2282932); conditions: HepG2 AP-2 cis-reporter, Attagene transcription factor profiling; actives raise or lower the signal
In short: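 Liver-derived HepG2 line, cis-reporter system measuring endogenous factors; 24 h dosing; reporter mRNA detected by fluorescent RT-PCR and capillary electrophoresis.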

[8] = ATG_BRE_CIS: Attagene CIS-FACTORIAL HepG2 Assay for human Bone Morphogenetic Protein (BMP) Response Element (BRE) (AID 2282933); conditions: HepG2 BMP response element reporter, Attagene transcription factor profiling; actives raise or lower the signal
In short: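 Fluorescence-labelled reporter cDNA fragments, separated by capillary electrophoresis, gave the signal for this component of a 52-readout multiplex. HepG2 cells were transfected, exposed to chemicals for 24 h, and compared with DMSO using bidirectional fitting.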

[9] = biological target: Retinoic acid receptor alpha (Homo sapiens) (UniProt P10276); test: ATG_DR5_RAR_CIS: Attagene CIS-FACTORIAL HepG2 Assay for human Retinoic Acid Receptor Alpha (RARE), DR5 submotif (AID 2282934); conditions: HepG2 Attagene cis-factorial RARE DR5 reporter, mRNA; actives raise or lower the signal;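 for AC50: reporter responds to endogenous RAR alpha beta and gamma in HepG2 not RARA alone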
Chain of Retinoic acid receptor alpha (Homo sapiens) (P10276 whole entry, looked up): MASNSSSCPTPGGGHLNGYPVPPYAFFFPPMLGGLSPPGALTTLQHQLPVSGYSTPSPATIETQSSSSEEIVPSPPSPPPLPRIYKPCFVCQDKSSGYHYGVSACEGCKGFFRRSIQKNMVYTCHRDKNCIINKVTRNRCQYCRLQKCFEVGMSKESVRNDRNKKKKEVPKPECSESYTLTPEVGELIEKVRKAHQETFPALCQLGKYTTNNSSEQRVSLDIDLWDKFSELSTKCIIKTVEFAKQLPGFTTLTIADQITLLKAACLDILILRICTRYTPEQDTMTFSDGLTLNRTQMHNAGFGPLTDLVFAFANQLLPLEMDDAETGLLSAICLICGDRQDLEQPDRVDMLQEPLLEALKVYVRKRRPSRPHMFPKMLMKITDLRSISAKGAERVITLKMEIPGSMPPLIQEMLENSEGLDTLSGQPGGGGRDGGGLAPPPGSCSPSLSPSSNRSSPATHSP
In short: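 Read-out: DR5-driven reporter transcript measured by RT-PCR, 6-FAM primer extension, HpaI digest and capillary electrophoresis. Human HepG2 liver cells carry transiently transfected cis-element reporter constructs; dosing lasts 24 h. Gain or loss of signal fitted against DMSO baseline.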

[10] = biological target: Transcription factor E2F1 (Homo sapiens) (UniProt Q01094); test: ATG_E2F_CIS: Attagene CIS-FACTORIAL HepG2 Assay for human E2F Transcription Factor 1 (AID 2282935); conditions: HepG2 Attagene cis-reporter, E2F reporter RNA transcripts; actives raise or lower the signal
Chain of Transcription factor E2F1 (Homo sapiens) (Q01094 whole entry, looked up): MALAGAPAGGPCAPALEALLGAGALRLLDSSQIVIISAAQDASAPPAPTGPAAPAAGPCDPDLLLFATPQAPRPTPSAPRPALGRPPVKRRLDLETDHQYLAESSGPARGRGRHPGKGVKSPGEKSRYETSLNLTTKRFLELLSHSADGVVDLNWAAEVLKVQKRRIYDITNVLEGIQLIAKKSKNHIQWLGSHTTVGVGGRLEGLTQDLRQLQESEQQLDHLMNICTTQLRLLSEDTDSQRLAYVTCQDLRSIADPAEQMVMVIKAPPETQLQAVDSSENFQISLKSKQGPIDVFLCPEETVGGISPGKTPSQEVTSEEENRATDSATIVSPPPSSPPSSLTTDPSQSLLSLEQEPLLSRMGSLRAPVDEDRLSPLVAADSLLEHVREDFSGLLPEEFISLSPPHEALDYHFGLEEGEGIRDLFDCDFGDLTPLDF
In short: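 Liver-derived HepG2 cells expressing transfected promoter-driven reporter units received test chemical for 24 hours. Signal gains or losses were fitted bidirectionally against DMSO.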

[11] = ATG_E_Box_CIS: Attagene CIS-FACTORIAL HepG2 Assay for human Enhancer Box (E-box) (AID 2282936); conditions: HepG2 E-box cis-reporter transcription, actives raise or lower the signal
In short: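 In this cell-based setup, HepG2 cells bearing transfected promoter-driven reporter units were exposed to chemicals for 24 h; reporter transcripts were amplified, 6-FAM-labelled, cut with HpaI and sized by capillary electrophoresis.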

[12] = ATG_M_61_CIS: Attagene CIS-FACTORIAL HepG2 Assay for M61 Transcription Factor (Internal Marker) (AID 2282937); conditions: HepG2 Attagene CIS-FACTORIAL M61 internal marker reporter; actives raise or lower the signal
In short: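 Multiplexed reporter mRNA assay, HepG2 human hepatoma cells, 24 h treatment. Signal: FAM-labelled, HpaI-digested RT-PCR fragments by CE. Fit: bidirectional, baseline DMSO.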

[13] = ATG_EGR_CIS: Attagene CIS-FACTORIAL HepG2 Assay for human Early Growth Response 1 (EGR1) (AID 2282938); conditions: HepG2 Attagene CIS-FACTORIAL EGR reporter mRNA; actives raise or lower the signal
In short: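 Multiplexed cis-reporter system in human hepatoma HepG2 cells, transiently transfected. Cells are dosed for 24 h; reporter transcripts are amplified, fluorescently tagged and sized by capillary electrophoresis, with DMSO as negative control.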

[14] = ATG_M_19_CIS: Attagene CIS-FACTORIAL HepG2 Assay for M19 Transcription Factor (Internal Marker) (AID 2282939); conditions: HepG2 Attagene CIS-FACTORIAL M19 internal marker reporter; actives raise or lower the signal
In short: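 HepG2, MRTU transient transfection, 24 h dosing. Total RNA → RT-PCR → 6-FAM primer extension → HpaI digest → CE fluorescence. Bidirectional curve fit, DMSO negative control.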

[15] = ATG_Ets_CIS: Attagene CIS-FACTORIAL HepG2 Assay for human Erythroblast Transformation Specific (ETS) (AID 2282941); conditions: HepG2 ETS cis-reporter transcription, actives raise or lower the signal
In short: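 Bidirectional fit versus DMSO of reporter mRNA signal, detected by RT-PCR and capillary electrophoresis in HepG2 cells transiently transfected with cis-element reporters and dosed 24 h.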

[16] = biological target: Hepatocyte nuclear factor 3-beta (Homo sapiens) (UniProt Q9Y261); test: ATG_FoxA2_CIS: Attagene CIS-FACTORIAL HepG2 Assay for human Forkhead box A2 (FOXA2) (AID 2282942); conditions: HepG2 cis-reporter transcription factor activity, 24 h; actives raise or lower the signal
Chain of Hepatocyte nuclear factor 3-beta (Homo sapiens) (Q9Y261 whole entry, looked up): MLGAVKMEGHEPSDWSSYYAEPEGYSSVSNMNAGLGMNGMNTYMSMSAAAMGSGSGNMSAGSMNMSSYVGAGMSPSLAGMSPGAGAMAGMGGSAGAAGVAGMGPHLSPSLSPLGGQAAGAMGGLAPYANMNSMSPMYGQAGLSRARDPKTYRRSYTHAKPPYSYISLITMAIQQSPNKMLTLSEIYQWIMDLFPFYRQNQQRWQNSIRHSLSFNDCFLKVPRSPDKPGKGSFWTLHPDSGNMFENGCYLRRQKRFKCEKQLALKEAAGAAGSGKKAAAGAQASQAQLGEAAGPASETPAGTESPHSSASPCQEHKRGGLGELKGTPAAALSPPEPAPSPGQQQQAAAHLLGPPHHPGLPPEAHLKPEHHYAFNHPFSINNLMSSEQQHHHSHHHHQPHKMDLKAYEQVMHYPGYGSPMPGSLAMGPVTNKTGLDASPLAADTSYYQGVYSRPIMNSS
In short: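 Multiplexed cis-element reporter assay in transiently transfected HepG2. Twenty-four hours post-dosing, RNA was reverse-transcribed, amplified, FAM-labelled, HpaI-digested and separated by CE. Activity gain or loss relative to DMSO.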

[17] = ATG_FoxO_CIS: Attagene CIS-FACTORIAL HepG2 Assay for human Forkhead box O (FoxO) (AID 2282943); conditions: HepG2 Attagene cis-reporter, FoxO element, mRNA; actives raise or lower the signal
In short: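 Read-out: fluorescence of 6-FAM-labelled reporter cDNA fragments resolved by capillary electrophoresis. Transiently transfected HepG2 cells were dosed for 24 h; activity fitted in both directions relative to DMSO controls.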

[18] = ATG_GATA_CIS: Attagene CIS-FACTORIAL HepG2 Assay for human GATA Binding Protein (AID 2282944); conditions: HepG2 GATA cis-element reporter, Attagene multiplex mRNA; actives raise or lower the signal
In short: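 Cells: HepG2, transiently transfected with cis-regulated reporter transcription units. Exposure: 24 h. Detection: RT-PCR plus capillary electrophoresis of FAM-labeled fragments. Analysis: bidirectional, DMSO as baseline.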

[19] = ATG_GLI_CIS: Attagene CIS-FACTORIAL HepG2 Assay for human Zinc Finger Protein GLI1 (AID 2282945); conditions: HepG2, Attagene cis-factorial reporter mRNA, GLI element; actives raise or lower the signal
In short: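 Transiently transfected HepG2 cells report endogenous transcription factor activity via cis-element-driven reporter units. After 24 h compound exposure, reporter mRNA was measured by RT-PCR with capillary electrophoresis; bidirectional fitting against DMSO baseline.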

Measured: AC50

O=C1OC(=O)c2c(Cl)c(Cl)c(Cl)c(Cl)c21
active: [5] 36.2 µM | [16] 33.2 µM
inactive: all other assays above

O=C(c1ccccc1)C(O)c1ccccc1 (stereo not drawn)
inactive: all assays above

CCCCCCOC(=O)CCC
inactive: all assays above

C=C1C[C@]23C[C@@]1(O)CC[C@H]2[C@@]12C=C[C@H](O)[C@@](C)(C(=O)O1)[C@H]2[C@@H]3C(=O)O
inactive: all assays above

O=C(CC(=O)c1ccccc1)c1ccccc1
active: [1] 51.1 µM | [2] 70.4 µM | [3] 47.2 µM | [5] 25.9 µM | [6] 80.1 µM | [9] 62.5 µM | [11] 42.5 µM | [13] 100 µM | [18] 171 µM | [19] 157 µM
inactive: [4] | [7] | [8] | [10] | [12] | [14] | [15] | [16] | [17]

Cc1ccc(C)o1
inactive: all assays above

COC(C)(C)CCO
inactive: all assays above

CCCC(=O)OCCc1ccccc1
inactive: all assays above

CCCCCCC(C)(C)S
inactive: all assays above

COc1cc(Cl)c(OC)cc1N
active: [5] 51.2 µM
inactive: all other assays above

CCCC[P+](CCCC)(CCCC)CCCC
inactive: all assays above

CN(C)C(=O)Nc1ccc(Oc2ccc(Cl)cc2)cc1
active: [3] 71.9 µM | [4] 72 µM | [6] 100 µM | [8] 113 µM
inactive: all other assays above

COc1ccccc1[N+](=O)[O-]
not listed: [16]
inactive: all other assays above

CC(C)c1ccccc1O
active: [5] 42.9 µM
inactive: all other assays above

CC(=O)Nc1ccc(C(=O)CCl)cc1
active: [1] 7.97 µM | [4] 12.9 µM | [6] 56.5 µM | [7] 7.19 µM | [11] 20.6 µM
inactive: all other assays above

C=CCCCCCCCCCC
not listed: [15]
inactive: all other assays above

CCNCCO
not listed: [16]
inactive: all other assays above

CC1CCC(C(C)C)C(O)C1 (stereo not drawn)
inactive: all assays above

CN(C)CCOC(C)(c1ccccc1)c1ccccn1 (stereo not drawn)
not listed: [16]
inactive: all other assays above

CCOC(=O)CC(C)O (stereo not drawn)
not listed: [18]
inactive: all other assays above

c1ccc(Oc2ccccc2)cc1
inactive: all assays above

CCCCCCCCCC(C)C=O (stereo not drawn)
not listed: [16]
inactive: all other assays above

CC(C)(N=C=O)c1cccc(C(C)(C)N=C=O)c1
inactive: all assays above

COc1cccc(OC)c1O
inactive: all assays above

CC(=O)OCCCc1ccccc1
not listed: [16]
inactive: all other assays above

CCCCCCC(CO)CCCC (stereo not drawn)
active: [5] 25.6 µM
inactive: all other assays above

CCOc1ccccc1O
not listed: [18]
inactive: all other assays above

CN1C(=O)c2ccccc2C1=O
inactive: all assays above

CN1CCOCC1
inactive: all assays above
